# Several values for one entry are separate records, joined by “and”; a condition that tells them apart may be missing. Equal entries are not always repeated. The campaign covered roughly 5,500 compounds. About 2,000 (36%) were called active. Roughly 18% stayed inconclusive and do not appear here. This is one part of the list. A number with no mark means an inactive call. Cut-off read from the data, not from the text of the source: active = normalized growth mostly below about 0.91 (no sharp cut-off); inconclusive = no clear call, values can overlap the other calls; inactive = mostly above about 0.92.
# Assay: chemical genetic growth profiling, strain panel (AID 1159580);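 note: tested at 20 µM; growth read once vehicle control cultures reached saturation at 30 °C; 1 = growth at the plate median or of vehicle wells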
# Settings: S. cerevisiae deletion strains, growth OD
structure (smiles),measurement,setting,value
CC1=CC(=O)c2ccccc2C1=O,normalized growth,"locus YAL013W, strain DEP1, stronger effect = lower value",0.0548 (active)
same,normalized growth,"locus YAL021C, strain ccr4, stronger effect = lower value",1.02
same,normalized growth,"locus YAL026C, strain drs2, stronger effect = lower value",0.903 (active)
same,normalized growth,"locus YAL030W, strain snc1, stronger effect = lower value",1.02
same,normalized growth,"locus YBL061C, strain skt5, stronger effect = lower value",1.03
same,normalized growth,"locus YBR009C, strain hhf1, stronger effect = lower value",0.757 (active)
same,normalized growth,"locus YBR021W, strain FUR4, stronger effect = lower value",0.0857 (active)
same,normalized growth,"locus YBR023C, strain chs3, stronger effect = lower value",0.999
same,normalized growth,"locus YBR171W, strain sec66, stronger effect = lower value",1.03
same,normalized growth,"locus YBR229C, strain ROT2, stronger effect = lower value",0.076 (active)
same,normalized growth,"locus YBR231C, strain swc5, stronger effect = lower value",0.955
same,normalized growth,"locus YBR279W, strain paf1, stronger effect = lower value",0.971
same,normalized growth,"locus YCL011C, strain gbp2, stronger effect = lower value",0.864 (active)
same,normalized growth,"locus YCL016C, strain dcc1, stronger effect = lower value",0.933
same,normalized growth,"locus YCL029C, strain bik1, stronger effect = lower value",0.0624 (active)
same,normalized growth,"locus YCL061C, strain MRC1, stronger effect = lower value",0.932
same,normalized growth,"locus YCL069W, strain vba3, stronger effect = lower value",0.967
same,normalized growth,"locus YCR088W, strain abp1, stronger effect = lower value",1.03
same,normalized growth,"locus YDL005C, strain med2, stronger effect = lower value",1.03
same,normalized growth,"locus YDL035C, strain GPR1, stronger effect = lower value",0.0512 (active)
same,normalized growth,"locus YDL040C, strain nat1, stronger effect = lower value",1.03
same,normalized growth,"locus YDL074C, strain BRE1, stronger effect = lower value",0.108 (active)
same,normalized growth,"locus YDL101C, strain DUN1, stronger effect = lower value",0.0567 (active)
same,normalized growth,"locus YDL134C, strain PPH21, stronger effect = lower value",0.046 (active)
same,normalized growth,"locus YDL185W, strain tfp1, stronger effect = lower value",0.0717 (active)
same,normalized growth,"locus YDL192W, strain arf1, stronger effect = lower value",0.0585 (active)
same,normalized growth,"locus YDR001C, strain nth1, stronger effect = lower value",1.04
same,normalized growth,"locus YDR069C, strain doa4, stronger effect = lower value",1.03
same,normalized growth,"locus YDR101C, strain arx1, stronger effect = lower value",0.0639 (active)
same,normalized growth,"locus YDR137W, strain rgp1, stronger effect = lower value",0.916
same,normalized growth,"locus YDR150W, strain NUM1, stronger effect = lower value",0.0617 (active)
same,normalized growth,"locus YDR159W, strain sac3, stronger effect = lower value",0.983
same,normalized growth,"locus YDR162C, strain NBP2, stronger effect = lower value",0.054 (active)
same,normalized growth,"locus YDR195W, strain ref2",1.3 [resistant] (active)
same,normalized growth,"locus YDR297W, strain sur2, stronger effect = lower value",0.988
same,normalized growth,"locus YDR318W, strain mcm21, stronger effect = lower value",0.0603 (active)
same,normalized growth,"locus YDR334W, strain swr1, stronger effect = lower value",1.01
same,normalized growth,"locus YDR335W, strain msn5, stronger effect = lower value",1.01
same,normalized growth,"locus YDR388W, stronger effect = lower value",0.0538 (active)
same,normalized growth,"locus YDR392W, strain spt3, stronger effect = lower value",0.539 (active)
same,normalized growth,"locus YDR502C, strain sam2, stronger effect = lower value",0.059 (active)
same,normalized growth,"locus YEL003W, strain gim4, stronger effect = lower value",0.938
same,normalized growth,"locus YEL037C, strain rad23, stronger effect = lower value",0.994
same,normalized growth,"locus YEL061C, strain CIN8 (second series), stronger effect = lower value",1.02
same,normalized growth,"locus YEL061C, strain CIN8, stronger effect = lower value",0.0492 (active)
same,normalized growth,"locus YER015W, strain faa2, stronger effect = lower value",0.971
same,normalized growth,"locus YER016W, strain bim1, stronger effect = lower value",1.02
same,normalized growth,"locus YER110C, stronger effect = lower value",0.0711 (active)
same,normalized growth,"locus YER111C, strain swi4, stronger effect = lower value",1.02
same,normalized growth,"locus YER155C, strain BEM2 (second series), stronger effect = lower value",0.993
same,normalized growth,"locus YER155C, strain BEM2, stronger effect = lower value",0.076 (active)
same,normalized growth,"locus YER167W, strain BCK2, stronger effect = lower value",0.0494 (active)
same,normalized growth,"locus YFR010W, strain ubp6, stronger effect = lower value",0.989
same,normalized growth,"locus YGL078C, strain dbp3, stronger effect = lower value",0.294 (active)
same,normalized growth,"locus YGL086W, strain mad1, stronger effect = lower value",0.0543 (active)
same,normalized growth,"locus YGL167C, strain pmr1, stronger effect = lower value",1.04
same,normalized growth,"locus YGL173C, strain kem1, stronger effect = lower value",0.987
same,normalized growth,"locus YGL227W, strain vid30, stronger effect = lower value",0.974
same,normalized growth,"locus YGL240W, strain doc1, stronger effect = lower value",0.871 (active)
same,normalized growth,"locus YGL248W, strain PDE1, stronger effect = lower value",0.0439 (active)
same,normalized growth,"locus YGL253W, strain hxk2, stronger effect = lower value",0.887 (active)
same,normalized growth,"locus YGR078C, strain PAC10, stronger effect = lower value",0.0487 (active)
same,normalized growth,"locus YGR135W, strain pre9, stronger effect = lower value",0.0619 (active)
same,normalized growth,"locus YGR229C, strain SMI1, stronger effect = lower value",0.0566 (active)
same,normalized growth,"locus YGR252W, strain gcn5, stronger effect = lower value",0.168 (active)
same,normalized growth,"locus YHR013C, strain ard1, stronger effect = lower value",1.17 [resistant] (active)
same,normalized growth,"locus YHR027C, strain rpn1, stronger effect = lower value",0.997
same,normalized growth,"locus YHR030C, strain SLT2, stronger effect = lower value",0.0463 (active) and 0.306 (active)
same,normalized growth,"locus YHR079C, strain IRE1 (second series), stronger effect = lower value",0.0572 (active)
same,normalized growth,"locus YHR079C, strain IRE1, stronger effect = lower value",0.291 (active)
same,normalized growth,"locus YHR094C, strain hxt1, stronger effect = lower value",0.0585 (active)
same,normalized growth,"locus YHR129C, strain ARP1, stronger effect = lower value",0.058 (active)
same,normalized growth,"locus YHR142W, strain chs7, stronger effect = lower value",0.838 (active)
same,normalized growth,"locus YHR200W, strain rpn10, stronger effect = lower value",0.0601 (active)
same,normalized growth,"locus YIL066C, strain RNR3, stronger effect = lower value",0.0506 (active)
same,normalized growth,"locus YIL073C, strain SPO22, stronger effect = lower value",0.117 (active)
same,normalized growth,"locus YIL125W, strain kgd1, stronger effect = lower value",0.419 (active)
same,normalized growth,"locus YIR030C, strain dcg1, stronger effect = lower value",0.0593 (active)
same,normalized growth,"locus YJL092W, strain hpr5, stronger effect = lower value",1.02
same,normalized growth,"locus YJL095W, strain BCK1 (second series), stronger effect = lower value",1.02
same,normalized growth,"locus YJL095W, strain BCK1, stronger effect = lower value",0.0528 (active) and 0.292 (active)
same,normalized growth,"locus YJL115W, strain asf1, stronger effect = lower value",1.03
same,normalized growth,"locus YJL129C, strain trk1, stronger effect = lower value",1.02
same,normalized growth,"locus YJL134W, strain LCB3, stronger effect = lower value",0.0458 (active)
same,normalized growth,"locus YJL154C, strain vps35, stronger effect = lower value",1.03
same,normalized growth,"locus YJL164C, strain tpk1, stronger effect = lower value",0.934
same,normalized growth,"locus YJL166W, strain qcr8, stronger effect = lower value",0.639 (active)
same,normalized growth,"locus YJL168C, strain set2, stronger effect = lower value",0.0804 (active)
same,normalized growth,"locus YJL187C, strain SWE1 (second series), stronger effect = lower value",0.0592 (active)
same,normalized growth,"locus YJR043C, strain POL32, stronger effect = lower value",0.0645 (active)
same,normalized growth,"locus YJR066W, strain TOR1, stronger effect = lower value",0.368 (active)

# From PubChem BioAssay AID1159580 (chemical genetic matrix, 2015)
